Bioassay records from PubChem BioAssay.
In the library only some 1.8% were active in any assay of this set; here they are far more common.
LYPLA1 counter: LYPLA1 inhibitors, primary screen, counter-screen for PME1 inhibitor project, biochemical, fluorescence polarization, FP-Rh probe ABPP; recombinant LYPLA1; inhibition, % at 5.9 µM; hit rate 0.16% among 320,000;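 active means inhibition above the mean of all tested compounds plus 3 SD, set per campaign, cut at about 14% in these data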;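 further: inhibitors block serine hydrolase probe labeling of LYPLA1 so polarization falls; 0% = enzyme with DMSO and 100% = wells lacking LYPLA1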
LYPLA2 counter: LYPLA2 inhibitors, primary screen, counter-screen for PME1 inhibitor project, biochemical, fluorescence polarization, FP-Rh probe ABPP; recombinant LYPLA2; inhibition, % at 5.9 µM; hit rate 0.38% among 320,000;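 active means inhibition above the screen-wide mean plus 3 SD, limit set per campaign, cut at about 26% in these data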;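 further: 0% = LYPLA2 with DMSO and 100% = wells lacking LYPLA2 enzyme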
Fam108B inh: mouse Fam108B serine hydrolase inhibitors, primary screen, counter-screen for RBBP9 inhibitor project, biochemical, fluorescence polarization. inhibition, % at 9.51 µM. recombinant Fam108B, FP-Rh probe fluorescence polarization. hit rate 0.33% among 300,000. AID 1947, 2009;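 active means inhibition above the screen mean inhibition plus 3 SD, computed separately per campaign, cut at about 18% in these data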;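 further: inhibitors lower polarization as less probe binds the enzyme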
PME-1 primary: PME-1 inhibitors via competitive probe labeling, primary screen, biochemical, fluorescence polarization, FP-Rh probe, HTS; Protein phosphatase methylesterase 1 (Homo sapiens), Q9Y570; recombinant PME-1; inhibition, % at 5.9 µM; hit rate 0.53% among 320,000;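 active means inhibition above the campaign mean of all compounds plus 3 SD, cut at about 26% in these data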;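 further: competitive labeling of PME-1 active site by serine hydrolase directed probe; 0% = PME-1 with DMSO and 100% = wells lacking PME-1 enzyme; inhibitors block probe labeling so polarization falls and inhibition rises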
GSTO1 inh: inhibitors of recombinant GSTO1, primary screen, counter-screen for RBBP9 inhibitor project, biochemical, fluorescence polarization; Glutathione S-transferase omega-1 (Homo sapiens), P78417; activity-based probe fluorescence polarization; inhibition, % at 5.96 µM; hit rate 1.1% among 300,000; AID 1974, 2009;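 active means inhibition above the campaign mean inhibition plus 3 SD, cut at about 35% in these data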;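 further: 0% = GSTO1-1 with DMSO and 100% = wells lacking GSTO1-1 enzyme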
Target sequence (P78417 whole entry, looked up): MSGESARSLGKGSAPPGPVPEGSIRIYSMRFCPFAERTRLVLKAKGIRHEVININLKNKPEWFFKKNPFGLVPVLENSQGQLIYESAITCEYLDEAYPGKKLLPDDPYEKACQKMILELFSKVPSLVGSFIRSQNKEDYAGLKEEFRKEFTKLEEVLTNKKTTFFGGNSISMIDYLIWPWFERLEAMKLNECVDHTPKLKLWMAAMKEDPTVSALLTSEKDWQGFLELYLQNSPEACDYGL
PAD4 FP inh: human PAD4 inhibitors, primary screen, biochemical, fluorescence polarization, 1536-well format. inhibition, % at 6.36 µM. Protein-arginine deiminase type-4 (Homo sapiens), Q9UM07. hit rate 0.41% among 330,000. recombinant PAD4, RCA probe fluorescence polarization;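 active means percent inhibition above a cutoff equal to the mean of all tested compounds plus 3 SD, cut at about 15% in these data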;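 further: 0% = PAD4 with RCA probe and DMSO and 100% = probe without PAD4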
GSTO1 confirm: GSTO1 inhibitor hit confirmation, counter-screen for RBBP9 inhibitor project, biochemical, fluorescence polarization, triplicate. shares compounds with GSTO1 inh. recombinant GSTO1, probe fluorescence polarization. inhibition, % at 5.96 µM. hit rate 54% among 2,400. AID 2176, 2009;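 active means inhibition above the primary screen's cutoff, its mean inhibition plus 3 SD, cut at about 35% in these data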;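 further: loss of polarization as inhibitors block binding of rhodamine sulfonate ester activity probe; 0% = GSTO1 with DMSO and 100% = wells lacking GSTO1 enzyme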
Active calls of the source: *; x = not tested or not shown.

SMILES	LYPLA1 counter	LYPLA2 counter	Fam108B inh	PME-1 primary	GSTO1 inh	PAD4 FP inh	GSTO1 confirm
O=C(CSCC(=O)Nc1ccccc1)N/N=C/c1c(O)ccc2ccccc12	-12	-8	5	-1	3	-1	x
CN1c2ccccc2N(C)C1(C)c1ccccc1	-1	-3	0	-4	50*	-4	7
CCOc1ncccc1C(=O)OCC(=O)Nc1cc(S(=O)(=O)N2CCOCC2)ccc1C	1	-4	0	5	-1	-1	x
O=C(CNC(=O)c1ccccc1)NCCc1ccc(O)c(O)c1	0	1	-2	-2	75*	4	7
Cc1cc(O)c(C(C)C)cc1N=Cc1ccccc1O	-1	2	-2	11	54*	-7	4
CC(C)Cn1c(=O)c2sccc2n2c(CCCC(=O)N3CCC(N4CCCCC4)CC3)nnc12	4	3	2	-2	11	1	x
Cc1cc(O)c(-c2cc(O)c(C)cc2O)cc1O	0	-1	1	1	82*	-1	8
Cc1c(C(=O)c2ccc(F)cc2F)c2ccccn2c1CCC#N	4	9	7	2	39*	9	4
CC(C)[C@H]1COCCS(=O)(=O)N1Cc1ccccc1-c1cccc(Cl)c1	x	x	x	x	x	5	x
CC(C)CC(NS(=O)(=O)c1ccccc1)C(=O)O (stereo unspecified)	-2	3	-2	-5	4	1	x
CC(=O)N1N=C(c2ccccc2)OC1c1ccc([N+](=O)[O-])s1 (stereo unspecified)	-4	-2	1	-5	41*	-13	14
CCOC(=O)c1sc2nc(C)nc(SC(C)C(=O)N(C)c3ccccc3)c2c1C (stereo unspecified)	-1	0	x	7	x	-5	x
O=C1C(Cl)=C(NCCN2CCCCC2)C(=O)c2ccccc21	-1	4	4	4	71*	-3	52*
Cc1cc(C)c(C)c(S(=O)(=O)N2CCC(C(=O)N3CC(C)CC(C)C3)CC2)c1C (stereo unspecified)	3	1	0	0	-6	-4	x
COC(=O)CCCC1=CC2=C(c3ccccc3)C(=O)C(C)(OC(=O)C3CCCC3)C(=O)C2=CN1C1CCCCC1 (stereo unspecified)	-2	-4	4	4	38*	-5	17
OCCN(CCO)c1ccc2ccccc2c1	1	7	3	10	15	0	x
CC1Cc2cc(S(=O)(=O)N3CCN(C)CC3)ccc2N1C(=O)C1CC1 (stereo unspecified)	-5	-6	-2	5	-2	-1	x
Cc1cc(C(=O)COC(=O)c2cccnc2Cl)c(C)n1C	x	x	x	x	x	3	x
N#CCSc1nc2cc(C(=O)N3CCCC3)ccc2c(=O)n1Cc1ccccc1	0	6	-5	-2	-5	2	x
N#CC(c1nc2ccccc2nc1N1CCCC1)S(=O)(=O)c1ccccc1 (stereo unspecified)	-2	0	7	16	53*	-8	56*
COc1ccc(/C=N/Nc2nc(N)cc(Cl)n2)cc1OC	4	2	2	3	-2	-2	x
CCNC1=C(Cl)C(=O)c2ccccc2C1=O	6	7	3	10	70*	-5	8
O=C(COC(=O)CCC(=O)c1ccc(F)cc1)NCCc1ccccc1	x	x	x	x	x	2	x
Cc1noc(C)c1COc1ccc(C(=O)Nc2ncccc2O)cc1	4	7	2	0	5	1	x
CC(OC(=O)c1cc(O)c2ccccc2c1O)C(=O)Nc1ccc(C(N)=O)cc1 (stereo unspecified)	0	5	7	-8	48*	2	56*
CCN(C[C@H]1N[C@@](Cc2ccccc2)(C(=O)OC)[C@H]2C(=O)N(Cc3ccccc3)C(=O)[C@@H]12)C(=O)COc1ccccc1	x	x	x	x	x	-8	x
